Activity calls are given as the source filed them.

The values that follow come from PubChem BioAssay.

This experiment can be described thus: PSAC antagonists in infected red cells, primary screen, cell-based, P. falciparum Indochina, OD700, 2 h (AID 1155).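 Also: lysis reports solute entry through the parasite surface anion channel PSAC; channel blockers reduce lysis of infected cells.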 Conditions: P. falciparum Indochina infected erythrocytes, osmotic lysis OD700; higher = more signal, called active from +8 up or from −8 down.
With `O=C1C2C=CC(C(O)Cc3ccccc3)N(n3cnnc3)C2C(=O)N1Cc1ccccc1` (stereo unspecified), the z-score was 1.06 (inactive). Consider `CCCC[C@@H]1C[C@H]1[C@@H](NC(=O)c1ccco1)c1ccc(-c2ccccc2)cc1`, for which the z-score was -0.912 (inactive). Under `C[C@@]1([C@@H](NC(=O)c2ccc(-c3ccccc3)cc2)c2ccc(Cl)cc2)C[C@H]1C1CCCCC1` stands 3.36 (inactive); under `COC(=O)c1c(CC[C@@H](CO)NC(=O)NCCn2cc(C3(O)CCCC3)nn2)oc(C(C)=O)c1C(=O)OC`, 0.474 (inactive). The result for `CC1(C)C2C=C(C(O)C3C=CC4C(=O)NC(=O)C4N3Nc3ccc(Cl)cc3Cl)C[C@@H]1C2` (stereo partly specified) reads 0.916 (inactive). Under `NC(=O)NCC#Cc1ccc2c(c1)[C@]1(C(=O)N2)[C@H](C(=O)Nc2nc3ccccc3s2)[C@H]2C(=O)O[C@H](c3ccccc3)[C@H](c3ccccc3)N2[C@@H]1c1ccccc1OCCO` stands 0.831 (inactive). For `COC(=O)[C@@]1(Cc2ccc(F)cc2)[C@H]2c3cc(C(=O)N(C)C)n(Cc4cc(F)c(F)c(F)c4)c3C[C@H]2CN1C(=O)c1ccccc1`, the z-score was 0.548 (inactive). Under `[N-]=[N+]=NCc1ccccc1[C@@H]1OC(c2ccc(OCCCO)cc2)=N[C@]1(Cc1ccccc1)C(=O)NCC(O)CO` (stereo partly specified) stands 1.15 (inactive); under `COc1cc2c(cc1OC)CN(C(=O)[C@@H]1[C@H]3C(=O)O[C@H](c4ccccc4)[C@H](c4ccccc4)N3[C@H](c3ccc(O)cc3)[C@@]13C(=O)Nc1ccccc13)CC2`, 0.216 (inactive); under `[N-]=[N+]=Nc1ccccc1[C@H]1OC(c2ccc(OCCCO)cc2)=N[C@@]1(CCS(=O)(=O)c1ccccc1)C(=O)NCC(O)CO` (stereo partly specified), 28.2 (active). The result for `O=C1NC(=O)C2C1C=CC(C(O)c1cccs1)N2Nc1ccc(Cl)cc1Cl` (stereo unspecified) reads 1.32 (inactive); that for `C=CCNC(=O)[C@H]1[C@@H]2C(=O)O[C@@H](c3ccccc3)[C@@H](c3ccccc3)N2[C@@H](c2ccccc2OCCO)[C@]12C(=O)Nc1ccc(C#CCCO)cc12`, 1.75 (inactive); that for `CC(C)C(CO)N1C(=O)[C@@H]2C3C(=O)OCCC/C=C\[C@H]3OC23C=CCN(CCN2CCOCC2)C(=O)[C@@H]13` (stereo partly specified), 0.179 (inactive).

Consider `CC(=O)n1cc(C(O)C2C=CC3C(=O)N(c4ccccc4)C(=O)C3N2Nc2ccc([N+](=O)[O-])cc2)c2ccccc21` (stereo unspecified), for which the z-score was 3.57 (inactive). Under `CCOC(=O)C[C@H]1[C@H](OC(=O)c2ccc(C(=O)c3ccccc3)cc2)[C@@H](NC(=O)c2ccc3ccccc3n2)c2cc(OCCCO)ccc2N1C(=O)c1ccccc1` stands -0.136 (inactive). The result for `COc1ccc(C#Cc2ccc3c(c2)[C@]2(C(=O)N3)[C@H](C(=O)NC[C@H](O)c3ccccc3)[C@H]3C(=O)O[C@H](c4ccccc4)[C@H](c4ccccc4)N3[C@@H]2c2ccc(O)cc2)cc1` reads 0.657 (inactive). The result for `N#Cc1ccc(NN2C(C(O)C(c3ccccc3)c3ccccc3)C=CC3C(=O)N(c4ccccc4)C(=O)C32)cc1` (stereo unspecified) reads 0.96 (inactive); that for `Cc1ccccc1C(O)C1C=CC2C(=O)N(c3ccccc3)C(=O)C2N1Nc1ccc(C(C)C)cc1` (stereo unspecified), 1.05 (inactive); that for `CO[C@H]1O[C@H](CO)[C@@H](OC(=O)Nc2cccc(F)c2)[C@H](OC(=O)Nc2ccccc2)[C@@H]1OC(=O)Nc1ccccc1`, 1.93 (inactive).

On to `C=CCOC(=O)[C@H]1[C@@H]2C(=O)O[C@@H](c3ccccc3)[C@@H](c3ccccc3)N2[C@@H](c2ccc(OCCOC(=O)[C@H]3C[C@H]4C(=O)N[C@@H](CCCCNC(C)=O)C(=O)N4[C@H]3c3ccc(O)cc3)cc2)[C@]12C(=O)Nc1ccc(I)cc12`, for which the z-score was 0.461 (inactive). On to `Cc1nc2cc(Br)ccc2c(=O)o1`, for which the z-score was 0.0276 (inactive). Under `CCCC[C@H]1OB(O)C[C@H]2C1=C(COC)Cn1c(=O)n(-c3ccccc3)c(=O)n12` stands 0.0541 (inactive). For `COc1ccc([Si](C)(C)[C@@H]2[C@@H](CCO)O[C@]3(C(=O)N(Cc4ccc(N(C=O)c5ccccc5)cc4)c4ccccc43)[C@H]2C)cc1`, the z-score was 2.33 (inactive). As for `CC(C)[Si](C#Cc1ccc(Oc2ccccc2)cc1)(O[Si](C#Cc1ccc(Oc2ccccc2)cc1)(C(C)C)C(C)C)C(C)C`, the z-score is 1.85 (inactive). The result for `CN1C=C(C(=O)OCCS(C)(=O)=O)C(C(=O)OCCS(C)(=O)=O)=CC(c2ccc(CO)cc2)=CC1C1CC1` (stereo unspecified) reads 1.46 (inactive); that for `COc1ccc(CCNC(=O)[C@@]2(Sc3ccc(C)cc3)CC(=O)N(C(C)C)[C@@H]2c2ccc(CO)cc2I)cc1`, 0.428 (inactive).
